# Data taken from PubChem BioAssay (NCI).
# About 83,000 compounds went through this panel and 20% of them were active in at least one assay; those are over-represented in the sample as a whole.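 Assay: single dose, 48 h. Readout: percent growth (0 = no net growth; negative = cell death). Active: <10.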 A number with no mark means an inactive call. Active and inactive are the calls of the source.
# Key:
# Assay in all cases: NCI-60 one-dose screen, 48 h (100 = growth as untreated, 0 = no growth, -100 = all killed)
# Settings in all cases: 10 µM unless noted
# [1] = test system: SK-MEL-2 melanoma
# [2] = test system: EKVX NSCLC
# [3] = test system: SN12C renal
# [4] = test system: ACHN renal
# [5] = test system: CAKI-1 renal
# [6] = test system: A498 renal
# [7] = test system: CCRF-CEM leukemia
# [8] = test system: MOLT-4 leukemia
# [9] = test system: SR leukemia
# [10] = test system: RPMI-8226 leukemia
# [11] = test system: OVCAR-8 ovarian
# [12] = test system: OVCAR-5 ovarian
# [13] = test system: OVCAR-4 ovarian
# [14] = test system: SK-OV-3 ovarian
# [15] = test system: IGROV1 ovarian
# [16] = test system: OVCAR-3 ovarian
# [17] = test system: HS 578T breast
# [18] = test system: NCI/ADR-RES ovarian
# [19] = test system: TK-10 renal
Compound,growth [1],growth [2],growth [3],growth [4],growth [5],growth [6],growth [7],growth [8],growth [9],growth [10],growth [11],growth [12],growth [13],growth [14],growth [15],growth [16],growth [17],growth [18],growth [19]
Cc1ncc(C(=O)Nc2ccc(CN3CCN(C)CC3)c(C(F)(F)F)c2)cc1C#Cc1cnc(N)c2ncccc12,-29.8% (active),42.8%,-20.3% (active),0.608% (active),7.54% (active),-6.89% (active),-1.21% (active),-24.9% (active),-33.9% (active),-26.2% (active),-24.7% (active),49.8%,-6.15% (active),0.896% (active),10.4%,55.4%,24.2%,33.2%,
Cc1ccc(S(=O)(=O)OCCCOS(=O)(=O)c2ccc(C)cc2)cc1,101%,99.7%,98.1%,96%,68.3%,106%,79.1%,62.5%,82.4%,76.2%,90%,125%,,115%,76.1%,107%,99.8%,116%,109%
O=C1/C(=C/c2ccccn2)NC(=S)N1c1ccccc1Cl,119%,75%,58.1%,53.3%,66%,89.5%,9.35% (active),33.4%,19.3%,52.8%,30.4%,68.4%,34.9%,111%,,53.7%,72.5%,,79.9%
COc1cc(C2C(C(=O)OCc3ccccc3)=C(C)NC(C)=C2C(=O)OCc2ccccc2)cc(OC)c1OC,-6.43% (active),31.5%,29.1%,16.2%,26.2%,36.8%,11.3%,-9.95% (active),4.89% (active),-0.546% (active),34%,,37.6%,27.5%,38.7%,35.7%,46.4%,26.1%,34.8%
COc1ccc(/C=C/c2ccc3ccccc3n2)c(OC)c1,48.3%,79.3%,80.1%,87%,73.6%,59.5%,49%,58.3%,29.4%,74.7%,92.5%,86.5%,95.9%,88.6%,,74%,85.5%,49.7%,111%
C=C1C(=O)O[C@H]2[C@H]1CC/C(COC(=O)CSCSCC(=O)OC/C1=C/CC[C@@]3(C)O[C@H]3[C@H]3OC(=O)C(=C)[C@@H]3CC1)=C\CC[C@@]1(C)O[C@@H]21,59%,15.9%,5.07% (active),7.98% (active),15.9%,83.6%,-35% (active),-15.3% (active),-16.4% (active),-31.2% (active),5.96% (active),30.1%,50.5%,104%,0.96% (active),-21.4% (active),23.1%,62.4%,15.3%
Nc1ccc(-c2csc(-n3[nH]c(=O)ccc3=O)n2)cc1,109%,88.4%,103%,99.5%,94%,103%,96.4%,87.6%,102%,97.3%,101%,108%,101%,112%,99%,113%,100%,,120%
CN(C)c1ccc(-c2nc(-c3ccccc3)c(-c3ccccc3)[nH]2)cc1,83.9%,61.1%,92.9%,94%,84.6%,82.4%,90%,83.4%,88.2%,90%,96.9%,122%,94%,83.1%,91.6%,,103%,95%,
CN1CCN(CCCOc2cccc3nc(Nc4ccc(F)c(F)c4)ccc23)CC1,-49.7% (active),34%,24.4%,-31.4% (active),-29.1% (active),33.6%,-26.9% (active),-38.4% (active),0.217% (active),-14.5% (active),24.5%,-20.9% (active),39.3%,24.2%,,8.36% (active),16.8%,12.1%,-4.13% (active)
COc1ccc(-c2cc(-c3ccccc3)nc(N3CCN(CCNc4ccnc5cc(Cl)ccc45)CC3)n2)cc1,-9.46% (active),79.9%,-43.3% (active),66.3%,-24.9% (active),15.3%,3.98% (active),-1.76% (active),7.06% (active),-28.2% (active),-81% (active),48.2%,-27.6% (active),112%,-74% (active),7.81% (active),66.4%,-63.2% (active),-13.4% (active)
CC1=C(C(=O)Nc2ccccc2)C(c2ccc3c(c2)OCO3)NC(=S)N1 (stereo not drawn),106%,107%,104%,107%,97.1%,114%,115%,112%,99.2%,109%,104%,115%,114%,110%,103%,110%,105%,106%,97.8%
CC(C)(C)c1cc(Cl)c(O)c(CNCCO)c1,113%,101%,109%,110%,94.1%,89.4%,110%,115%,103%,113%,110%,112%,104%,110%,117%,111%,82.7%,109%,
O=c1cc(-c2ccccc2)[nH]c2ncc(-c3ccc(F)cc3)n12,74.2%,87.8%,88.5%,88.3%,48.1%,59%,56.3%,39.9%,16.1%,74.5%,89.4%,94.5%,93.9%,82.1%,67%,54%,68%,45.3%,105%
CC(=O)c1ccc(Nc2nccc(-c3ccc4ccccc4c3)n2)cc1,91.7%,96.5%,101%,98.8%,104%,1.1% (active),88.3%,74.4%,42.6%,90%,96.6%,99.8%,105%,99.3%,86.3%,99.3%,86.2%,84%,87.2%
COc1ccc(CNc2c3ccccc3nc3ccccc23)c(OC)c1,94%,51.1%,31%,25.8%,36.2%,,55.4%,18.5%,18.1%,34.9%,37.8%,50.3%,39.7%,63.3%,22.4%,69.2%,68.9%,35.6%,54.4%
CCN1C(=O)N(CC)C2C1NN=c1s/c(=C3\C(=O)N(CCC(C)C)c4ccccc43)c(=O)n12 (stereo not drawn),60.8%,48.2%,25.2%,30.7%,29.9%,-1.36% (active),13.7%,20.7%,16.7%,17%,9.81% (active),34.1%,45.5%,43.7%,19.4%,3.23% (active),15%,8.98% (active),79.8%
Cc1ccc(-c2nc(SCc3nc4cc(Cl)c(Cl)cc4[nH]3)[nH]c(=O)c2C#N)cc1,90.1%,96.4%,102%,106%,88.3%,112%,111%,101%,96.7%,115%,98.2%,101%,105%,96.2%,99.6%,99.9%,102%,111%,99.3%
CC1(C)CC(=O)c2c(nn(-c3ccc(Br)cc3)c2-c2cn(-c3ccccc3)nc2-c2cccnc2)C1,98.1%,92.5%,92.7%,93.4%,66.5%,98.5%,94.4%,81.5%,112%,72.5%,97.6%,106%,84.5%,82.5%,,99.7%,98.1%,94%,140%
CCOc1cccc(/C=N/NC(=O)c2cccc(Nc3ccnc(C(F)(F)F)c3)c2)c1O,58.7%,21.3%,33.2%,24.4%,18.3%,61.5%,6.39% (active),18.2%,41.4%,27.3%,24.4%,40.9%,39.1%,30.2%,24.2%,43.2%,43.7%,,49.5%
C=C(C)[C@@H]1CCC[C@]2(C(=O)O)CC[C@]3(C)[C@@H](CC[C@@H]4[C@@]5(C)C/C(=C/c6ccncc6)C(=O)C(C)(C)[C@@H]5CC[C@]43C)[C@@H]12,48.3%,24.9%,25.7%,26.8%,31.4%,57.7%,0.771% (active),6.38% (active),3.51% (active),-9.5% (active),24.9%,47.9%,28.4%,78%,22.6%,11.5%,53%,37.5%,52.2%
CC(=C(c1ccc(OCCN2CCCCC2)cc1)c1ccc(OCCN2CCCCC2)cc1)c1ccc(Cl)cc1,-82.9% (active),-86.4% (active),-91.1% (active),-99.1% (active),-98.4% (active),-85.9% (active),-71.5% (active),-71.2% (active),-60.3% (active),-61.7% (active),-77.4% (active),-92.5% (active),-88.8% (active),-91.1% (active),-83% (active),-91.4% (active),-72.4% (active),-90.8% (active),-88.5% (active)
N=c1c(S(=O)(=O)c2ccccc2)cc2c(=O)n3ccccc3nc2n1CC1CCCO1 (stereo not drawn),112%,107%,96.8%,103%,85.2%,84.1%,109%,102%,106%,109%,116%,89.8%,99.9%,,102%,108%,104%,98.7%,114%
